Experiment [1] can be described thus: qHTS assay to identify small molecule agonists of the androgen receptor (AR) signaling pathway in the presence of an antagonist - cell viability counter screen (AID 1259379).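 Also: MDA-kb2 human breast cancer cells carrying an MMTV luciferase reporter; series mostly up to about 92 µM; nearly all actives have a fitted effect of over 25% in size.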 A digest of the protocol: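 Cytotoxicity is assessed by CellTiter-Fluor in MDA-kb2 cells carrying an MMTV-driven luciferase reporter. Cells receive 3.0uM nilutamide plus compounds at 15 concentrations and incubate 16 hr at 37C without CO2 before fluorescence reading.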
Background: qHTS replaces the single test concentration by a dilution series.

Experiment [2] deals with Androgen receptor (Homo sapiens) (UniProt P10275). In words: qHTS assay to identify small molecule agonists of the androgen receptor (AR) signaling pathway in the presence of an antagonist (AID 1259381; calls by dose curve; also: nearly all actives have a fitted effect of over 15% in size). A digest of the protocol:
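Agonist-mode confirmation screen: human MDA-kb2 cells stably expressing luciferase under an MMTV promoter bearing AR and GR response elements, co-treated with 3.0uM nilutamide (final). Luminescence measured after 16hr compound incubation.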

The nature of experiment [3]: qHTS assay to identify small molecule antagonists of the estrogen receptor beta (ER-beta) signaling pathway - cell viability counter screen (AID 1259382). Also: nearly all actives have a fitted effect of over 55% in size. Also: potency is read from the fitted curve at half-maximal effect. A digest of the protocol: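 Cytotoxicity counter screen multiplexed with the beta-lactamase antagonist assay: GripTite HEK293T ER-beta-bla cells were treated 16 hr with test chemicals in the presence of 1nM 17-beta-estradiol, and viability was measured by CellTiter-Glo.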

In experiment [4] the target is Estrogen receptor (Homo sapiens) (UniProt P03372). In words: qHTS assay to identify small molecule agonists of the estrogen receptor alpha (ER-alpha) signaling pathway in the presence of an antagonist (AID 1259383; calls by dose curve; also: top concentration of the series differs between compounds; nearly all actives have a fitted effect of over 15% in size). The essentials:
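Agonist-mode confirmation in the presence of the ER antagonist ICI-182,780 at 10.0nM final. Breast-derived VM7Luc4E2 reporter cells were exposed to compounds for 22hr, and ERE-driven luciferase was quantified by luminescence.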

Experiment [5] in a line: qHTS assay to identify small molecule agonists of the estrogen receptor alpha (ER-alpha) signaling pathway in the presence of an antagonist - cell viability counter screen (AID 1259386).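 Also: series mostly up to about 92 µM; cells exposed to compounds for 22 h at 37 °C before the viability read; nearly all actives have a fitted effect of over 30% in size.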 A digest of the protocol: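 Cytotoxicity was measured in parallel with the ERE-luciferase agonist screen, in the same wells. The cells were VM7Luc4E2, which endogenously express ER-alpha, and treatment was with compounds plus 10.0nM ICI-182,780 for 22hr.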

The target in experiment [6] is Progesterone receptor (Homo sapiens) (UniProt P06401). In words: qHTS assay to identify small molecule agonists of the progesterone receptor (PR) signaling pathway (AID 1346784; calls by dose curve; also: nearly all actives have a fitted effect of over 30% in size). The essentials:
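Reporter assay, GripTite PR-UAS-bla HEK 293T cells: 16 hr exposure to DMSO-dissolved compounds at 37C, 5% CO2, in steroid-depleted (2% charcoal-stripped FBS) medium; beta-lactamase measured by FRET fluorescence.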

Experiment [7] has the same target. Description: qHTS assay to identify small molecule antagonists of the progesterone receptor (PR) signaling pathway (AID 1346795; active = well fitted inhibition curve with a large enough effect in the signal ratio in the repeat runs, not every such curve was filed as active; the % refers to the signal ratio; also: potency is read from the fitted curve at half-maximal effect). A digest of the protocol: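 Stimulus R5020 at 1 nM final; cells HEK293T PR-UAS-bla; medium with 2% charcoal-stripped FBS; compound exposure 16 hr at 37C, 5% CO2; detection by FRET beta-lactamase substrate, 2 hr, room temperature.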
Experiment [8] is described as follows: qHTS assay to identify small molecule antagonists of the progesterone receptor (PR) signaling pathway - cell viability counter screen (AID 1346798). Also: series mostly up to about 92 µM; nearly all actives have a fitted effect of over 50% in size. A digest of the protocol:
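In the same plates used for the beta-lactamase readout, cell viability of compound- and R5020-treated PR-UAS-bla HEK293T cells (16 hr, 37C) was assessed by CellTiter-Glo luminescence.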

Experiment [9] in a line: qHTS assay to identify small molecule agonists of the progesterone receptor (PR) signaling pathway - cell viability counter screen (AID 1346799; calls by dose curve; also: nearly all actives have a fitted effect of over 45% in size; also: potency is read from the fitted curve at half-maximal effect). A digest of the protocol: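 Multiplexed viability read: CellTiter-Glo luminescence, 30 min RT, following LiveBLAzer FRET measurement on PR-UAS-bla HEK293T cells exposed to compounds 16 hr.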
Experiment [10] in a line: qHTS assay to identify small molecule antagonists of the TGF-beta/Smad signaling pathway - cell viability counter screen (AID 1346824). Also: nearly all actives have a fitted effect of over 50% in size. A digest of the protocol:
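Cytotoxicity counter-screen run in the same wells as the beta-lactamase Smad reporter read: CellTiter-Glo luminescence after 30 min at room temperature. HEK 293T SBE-bla cells had 5 hr compound exposure at 37 C with TGF-beta1 (0.25 ng/mL stock).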

Experiment [11] is described as follows: qHTS assay to identify small molecule agonists of the TGF-beta/Smad signaling pathway - cell viability counter screen (AID 1346829). Also: top concentration of the series differs between compounds; nearly all actives have a fitted effect of over 45% in size. A digest of the protocol: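 In parallel with the Smad reporter read, viability of HEK 293T cells stably carrying SBE-bla is quantified by ATP luminescence following 5 hr compound treatment.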
A short description of experiment [12]: qHTS assay to identify small molecule agonists of the TGF-beta/Smad signaling pathway (AID 1346859; active = well fitted activation curve with a large enough effect in the signal ratio in the repeat runs, not every such curve was filed as active; the % refers to the signal ratio; also: series mostly up to about 77 µM). A digest of the protocol: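 Screening used HEK 293T SBE-bla cells at 4,000/well. Test agents: 5 hr, 37 C. Detection: FRET substrate, 2 hr RT, then excitation 405 nm with emissions at 460 and 530 nm.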
For experiment [13], the target named is Thyrotropin-releasing hormone receptor (Homo sapiens) (UniProt P34981). Description: qHTS assay to identify small molecule agonists of the thyrotropin-releasing hormone receptor (TRHR) signaling pathway (AID 1346891; calls by dose curve; also: series mostly up to about 58 µM). A digest of the protocol:
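Readout was intracellular calcium fluorescence in TRHR-Hek293 cells. Cells were incubated 18 h, dye-loaded 2 h at 37 °C, and treated with compound in agonist mode.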

The nature of experiment [14]: Human pregnane X receptor (PXR) small molecule agonists, qHTS cell viability counter screen (AID 1346977). Also: nearly all actives have a fitted effect of over 50% in size. A digest of the protocol: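 In each well, the PXR reporter HepG2 line was checked for viability: CellTiter-Fluor reagent added 23hr post-dosing, fluorescence read after 1hr incubation at 37C.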
The nature of experiment [15]: Caspase-3/7 induction in HepG2 cells by small molecules, qHTS assay (AID 1346978). Also: nearly all actives have a fitted effect of over 15% in size. The essentials:
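Caspase-3/7 induction was measured by Caspase-Glo 3/7 luminescence (30 min, room temperature) after a 17 hr compound exposure of wild-type HepG2 cells seeded at 2,000 per well and pre-incubated 5 hr.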

Experiment [16] can be described thus: Caspase-3/7 induction in CHO-K1 cells by small molecules, qHTS cell viability counter screen (AID 1346979). Also: nearly all actives have a fitted effect of over 35% in size. Also: potency is read from the fitted curve at half-maximal effect. The essentials: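 Following a 5hr settling period, CHO-K1 cells at 1,500 per well received DMSO-dissolved compounds. Cell viability was quantified 16hr later by CellTiter-Fluor fluorescence, measured after 1hr with reagent at 37C.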
A short description of experiment [17]: qHTS assay to identify small molecule agonists of the estrogen receptor beta (ER-beta) signaling pathway - cell viability counter screen (AID 1259380). Also: nearly all actives have a fitted effect of over 30% in size. Also: potency is read from the fitted curve at half-maximal effect. The essentials: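 Cytotoxicity is measured in parallel with the reporter screen: after 16 hr compound exposure at 37C and a 2 hr LiveBLAzer step, CellTiter-Glo is added to the same ER-beta-UAS-bla HEK293T wells and luminescence read after 30 min.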

Experiment [18] is described as follows: qHTS assay to identify small molecule agonists or antagonists of the thyroid stimulating hormone receptor (TSHR) signaling pathway - wild type cell line counter screen (AID 1259384; calls by dose curve). A digest of the protocol:
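Counter screen in untransfected Hek293: compounds (15-point titration, triplicate) plus phosphodiesterase inhibitor Ro20-1724 added after 18 h plating; 30 min RT. Intracellular cAMP via competitive d2/cryptate immunoassay, 1 h incubation.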

Experiment [19] concerns the target Thyrotropin receptor (Homo sapiens) (UniProt P16473). In words: qHTS assay to identify small molecule antagonists of the thyroid stimulating hormone receptor (TSHR) signaling pathway (AID 1259385; calls by dose curve; also: nearly all actives have a fitted effect of over 20% in size). A digest of the protocol:
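Antagonist mode: compound-treated TSHR-expressing HEK293 cells were stimulated with 1.5 ng/mL TSH (final) in presence of Ro20-1724 for 30 min at RT. HTRF cAMP detection after 1 h; each compound tested at 15 concentrations, triplicate.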

In experiment [20] the target is Thyrotropin-releasing hormone receptor (Homo sapiens) (UniProt P34981). Description: qHTS assay to identify small molecule antagonists of the thyrotropin-releasing hormone receptor (TRHR) signaling pathway (AID 1346877; active = well fitted inhibition curve with a large enough effect in the repeat runs, not every such curve was filed as active; also: series mostly up to about 51 µM). The essentials: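 Antagonism is measured as suppression of the calcium response to 1 nM TRH in TRHR-HEK293 cells that have been dye-loaded for 2 h at 37 °C after overnight plating. Each compound is tested at 15 concentrations in triplicate.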
Thyrotropin-releasing hormone receptor (Homo sapiens), sequence (P34981 whole entry, looked up): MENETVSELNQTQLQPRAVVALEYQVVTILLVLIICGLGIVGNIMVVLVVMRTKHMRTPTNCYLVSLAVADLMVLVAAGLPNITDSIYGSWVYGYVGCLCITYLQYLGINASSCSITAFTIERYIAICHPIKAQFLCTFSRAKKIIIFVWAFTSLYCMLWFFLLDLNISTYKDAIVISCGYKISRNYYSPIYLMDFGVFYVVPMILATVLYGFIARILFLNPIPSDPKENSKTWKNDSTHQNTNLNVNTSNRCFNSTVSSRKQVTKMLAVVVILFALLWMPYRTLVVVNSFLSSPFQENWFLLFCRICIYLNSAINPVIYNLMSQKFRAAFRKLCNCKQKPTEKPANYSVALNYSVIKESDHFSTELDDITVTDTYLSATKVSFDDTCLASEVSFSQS

Inconclusive results are not listed. Where a structure was tested more than once in an assay, its records may differ in their call. Calls of active or inactive are those of the source. Unless noted, calls follow the shape of the dose curve; as a rule, active = well fitted curve in the direction sought with a large enough effect in the repeat runs; inconclusive = weak or mixed curves; inactive = no such curve, though single readings can be large; an effect the other way counts as inactive or inconclusive.

Progesterone receptor (Homo sapiens), sequence (P06401 whole entry, looked up): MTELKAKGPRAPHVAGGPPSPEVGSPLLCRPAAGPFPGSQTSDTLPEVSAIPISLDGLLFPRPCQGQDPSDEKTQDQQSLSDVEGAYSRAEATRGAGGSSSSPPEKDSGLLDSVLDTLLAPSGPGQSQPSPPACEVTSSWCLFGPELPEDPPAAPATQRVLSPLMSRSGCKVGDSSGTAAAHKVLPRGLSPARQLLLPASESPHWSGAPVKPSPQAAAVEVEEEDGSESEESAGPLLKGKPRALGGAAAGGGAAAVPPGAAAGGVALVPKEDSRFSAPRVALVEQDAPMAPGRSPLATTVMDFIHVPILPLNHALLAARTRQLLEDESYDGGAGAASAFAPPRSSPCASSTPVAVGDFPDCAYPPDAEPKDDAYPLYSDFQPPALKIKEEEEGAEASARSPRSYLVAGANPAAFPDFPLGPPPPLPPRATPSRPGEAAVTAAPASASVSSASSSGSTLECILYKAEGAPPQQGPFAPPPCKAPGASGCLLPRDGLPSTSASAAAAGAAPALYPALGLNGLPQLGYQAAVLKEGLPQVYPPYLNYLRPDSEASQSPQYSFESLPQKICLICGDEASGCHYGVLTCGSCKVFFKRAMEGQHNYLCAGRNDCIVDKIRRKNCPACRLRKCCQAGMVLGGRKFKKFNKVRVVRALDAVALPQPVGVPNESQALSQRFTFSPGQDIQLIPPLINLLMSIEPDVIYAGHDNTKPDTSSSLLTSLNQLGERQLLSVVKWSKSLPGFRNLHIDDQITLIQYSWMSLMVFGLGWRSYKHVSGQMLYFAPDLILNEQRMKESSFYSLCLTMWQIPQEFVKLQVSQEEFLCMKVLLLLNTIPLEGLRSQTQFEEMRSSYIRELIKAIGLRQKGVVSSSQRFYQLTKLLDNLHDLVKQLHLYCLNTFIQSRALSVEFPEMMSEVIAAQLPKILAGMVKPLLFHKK
Estrogen receptor (Homo sapiens), sequence (P03372 whole entry, looked up): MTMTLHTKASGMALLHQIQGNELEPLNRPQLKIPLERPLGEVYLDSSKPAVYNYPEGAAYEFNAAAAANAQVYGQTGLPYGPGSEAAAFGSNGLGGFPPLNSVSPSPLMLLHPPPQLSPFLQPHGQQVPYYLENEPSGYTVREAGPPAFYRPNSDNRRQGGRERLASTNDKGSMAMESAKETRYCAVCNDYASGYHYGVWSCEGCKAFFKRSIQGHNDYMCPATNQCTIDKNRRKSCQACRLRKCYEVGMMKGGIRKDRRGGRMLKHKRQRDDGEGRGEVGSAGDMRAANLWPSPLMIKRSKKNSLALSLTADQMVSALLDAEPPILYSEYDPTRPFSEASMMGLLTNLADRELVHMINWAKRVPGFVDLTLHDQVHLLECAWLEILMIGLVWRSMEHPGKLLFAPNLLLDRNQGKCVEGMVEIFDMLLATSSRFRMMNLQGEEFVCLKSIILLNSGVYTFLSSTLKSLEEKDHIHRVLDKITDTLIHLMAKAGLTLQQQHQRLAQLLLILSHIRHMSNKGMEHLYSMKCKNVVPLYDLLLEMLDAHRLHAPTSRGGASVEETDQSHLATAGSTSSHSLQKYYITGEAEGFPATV
Androgen receptor (Homo sapiens), sequence (P10275 whole entry, looked up): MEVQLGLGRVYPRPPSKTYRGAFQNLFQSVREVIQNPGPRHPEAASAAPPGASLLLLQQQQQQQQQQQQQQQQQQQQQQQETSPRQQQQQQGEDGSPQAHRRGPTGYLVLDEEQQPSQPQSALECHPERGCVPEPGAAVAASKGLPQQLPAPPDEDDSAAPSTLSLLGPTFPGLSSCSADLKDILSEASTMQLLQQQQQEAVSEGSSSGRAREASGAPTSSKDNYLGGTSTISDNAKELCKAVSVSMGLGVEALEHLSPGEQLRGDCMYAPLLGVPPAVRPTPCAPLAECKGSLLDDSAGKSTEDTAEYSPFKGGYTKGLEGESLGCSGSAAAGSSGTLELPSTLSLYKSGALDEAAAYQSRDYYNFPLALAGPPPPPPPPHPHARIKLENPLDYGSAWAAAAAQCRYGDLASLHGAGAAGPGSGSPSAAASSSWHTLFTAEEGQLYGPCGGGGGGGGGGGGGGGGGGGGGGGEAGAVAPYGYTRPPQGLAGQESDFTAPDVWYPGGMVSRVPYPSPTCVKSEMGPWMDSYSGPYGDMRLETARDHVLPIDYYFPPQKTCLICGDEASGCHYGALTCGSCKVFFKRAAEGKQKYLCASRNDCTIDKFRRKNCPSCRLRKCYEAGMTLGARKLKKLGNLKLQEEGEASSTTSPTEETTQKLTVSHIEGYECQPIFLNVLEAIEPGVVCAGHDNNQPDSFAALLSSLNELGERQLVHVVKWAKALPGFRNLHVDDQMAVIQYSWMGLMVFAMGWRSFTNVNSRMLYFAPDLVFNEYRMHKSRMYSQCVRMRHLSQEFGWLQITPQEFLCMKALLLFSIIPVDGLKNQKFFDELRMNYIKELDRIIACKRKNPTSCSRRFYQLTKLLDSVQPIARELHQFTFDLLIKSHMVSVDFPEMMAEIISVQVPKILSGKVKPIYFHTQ
Thyrotropin receptor (Homo sapiens), sequence (P16473 whole entry, looked up): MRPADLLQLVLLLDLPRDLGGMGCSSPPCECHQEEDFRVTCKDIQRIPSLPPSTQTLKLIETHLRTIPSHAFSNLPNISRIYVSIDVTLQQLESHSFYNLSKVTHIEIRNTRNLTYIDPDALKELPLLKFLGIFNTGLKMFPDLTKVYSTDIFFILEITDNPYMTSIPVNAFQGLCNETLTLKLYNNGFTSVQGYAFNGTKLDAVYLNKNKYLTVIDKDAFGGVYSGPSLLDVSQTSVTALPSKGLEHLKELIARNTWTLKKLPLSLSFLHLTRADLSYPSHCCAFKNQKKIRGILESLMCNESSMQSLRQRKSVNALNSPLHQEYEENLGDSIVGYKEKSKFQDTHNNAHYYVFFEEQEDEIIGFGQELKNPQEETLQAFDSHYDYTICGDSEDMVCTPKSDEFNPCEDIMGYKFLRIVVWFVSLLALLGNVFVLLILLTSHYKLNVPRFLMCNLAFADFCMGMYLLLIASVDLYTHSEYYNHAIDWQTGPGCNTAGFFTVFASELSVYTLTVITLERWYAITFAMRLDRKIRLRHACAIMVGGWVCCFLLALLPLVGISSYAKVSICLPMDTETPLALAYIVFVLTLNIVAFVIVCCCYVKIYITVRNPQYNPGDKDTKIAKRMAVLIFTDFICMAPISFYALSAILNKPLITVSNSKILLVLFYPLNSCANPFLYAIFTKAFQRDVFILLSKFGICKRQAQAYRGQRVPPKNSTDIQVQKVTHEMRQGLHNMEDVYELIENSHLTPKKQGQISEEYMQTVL

On to `CCN(CC)c1ccccc1`, for which the result in [1], in [2], in experiment [5], in experiment [6], in [11] and in [15] was inactive. The Potency result in experiment [3], in experiment [4], in [7], in [8], in experiment [9] and in experiment [10] was “inactive” throughout. Moreover, the Potency result in [12], in [13], in [14] and in experiment [16] was “inactive” in each case.

As for `CC(C)C#N`, the result in experiment [1], in experiment [18], in experiment [5], in experiment [6] and in experiment [11] was inactive. Moreover, the Potency entry in experiment [17], in experiment [3], in [19], in experiment [7], in [8] and in experiment [9] was “inactive” in each case. Besides, the Potency result in experiment [10], in [12], in [13], in experiment [14] and in experiment [16] was “inactive” in each case.

Consider `CN(C)[C@@H]1C(=O)C(C(N)=O)=C(O)[C@@]2(O)C(=O)C3=C(O)c4c(O)cccc4[C@@](C)(O)[C@H]3C[C@@H]12`, for which the outcome in experiment [1], in [18], in experiment [5], in experiment [6], in experiment [11] and in experiment [15] was inactive. The Potency entry in experiment [17], in [3], in experiment [19], in [7], in [8] and in experiment [9] was “inactive” in each case. In addition, the Potency entry in experiment [10], in experiment [12], in experiment [13], in experiment [14] and in [16] was “inactive” throughout.

As for `[N-]=[N+]=[N-]`, the outcome in [1], in experiment [2], in experiment [18], in experiment [5], in experiment [6] and in experiment [11] was inactive. In experiment [20], the result was inactive. Further, the Potency result in [3], in experiment [4], in [19], in experiment [7], in experiment [8] and in experiment [9] was “inactive” throughout. Moreover, the Potency entry in experiment [10], in experiment [12], in experiment [13], in experiment [14] and in experiment [16] was “inactive” each time.

As for `OCCN(CCO)CCO`, the result in [1], in experiment [18], in [5], in experiment [6] and in experiment [11] was inactive. Further, the Potency result in experiment [17], in experiment [3], in experiment [19], in [7], in experiment [8] and in [9] was “inactive” throughout. For the same compound, the Potency entry in [10], in experiment [12], in experiment [14] and in experiment [16] was “inactive” in each case.

As to `CCCCN(CCCC)SN(C)C(=O)Oc1cccc2c1OC(C)(C)C2`, the outcome in experiment [1], in [18], in experiment [5], in [6] and in [11] was inactive. The Potency entry in experiment [17], in [3], in [4], in [7], in [8] and in [9] was “inactive” throughout. The Potency result in [10], in experiment [12] and in [14] was “inactive” throughout. In addition, the Potency in experiment [16] is 69.7 µM (active).

Consider `CCCCOC(=O)c1ccccc1C(=O)OCCCC`, for which the outcome in experiment [1], in [18], in experiment [5], in [6], in [11] and in experiment [15] was inactive. The Potency result in [17], in experiment [3], in [4], in experiment [19], in experiment [8] and in experiment [9] was “inactive” throughout. The Potency entry in experiment [10], in [12], in experiment [14] and in experiment [16] was “inactive” each time.

With `CCC[N+](=O)[O-]`, the outcome in [1], in [18], in experiment [5], in experiment [11] and in [15] was inactive. In addition, the Potency was 8.48 µM (active) and inactive in experiment [17]; 23.9 µM (active) and inactive in [3]; 8.48 µM (active) and inactive in experiment [7]; 19 µM (active) and inactive in experiment [9]. The Potency result in experiment [19], in experiment [10], in experiment [12], in experiment [14] and in experiment [16] was “inactive” in each case.

`CCN(CC)CCO`: the outcome in [1], in [18], in experiment [5], in experiment [6], in experiment [11] and in [15] was inactive. Besides, the Potency result in experiment [17], in experiment [3], in experiment [19], in [7], in experiment [8] and in experiment [9] was “inactive” each time. Besides, the Potency result in experiment [10], in experiment [12], in experiment [13], in [14] and in experiment [16] was “inactive” throughout.
